TRAIL sens C8: sensitizes caspase-8 expressing cells to TRAIL; NB7+C8 cells + TRAIL, ATPlite viability luminescence; inhibition (viability loss, TRAIL sensitization), % at 10 µM; hit rate 1% among 360,000; AID 624354;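 active means compounds causing at least 50% loss of cell viability in the single-dose screen, relative to plate controls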
SENP7 block: inhibitors of human SENP7 protease. recombinant SENP7, Z-RLRGG-aminoluciferin luminescence, 40 min. Q9BQF6. hit rate 1.5% among 330,000. inhibition, % at 5 µM. AID 434973;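 active means inhibition above about 50% at the single test dose, limit read from the data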;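 further: plate controls were DMSO with enzyme for no effect and no enzyme buffer wells for full effect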
SENP6 inh: SENP6 protease inhibition; Q9GZR1; Recombinant SENP6 catalytic domain, aminoluciferin luminescence; inhibition, % at 10 µM; hit rate 1.8% among 330,000;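 active means inhibition above about 50% at the single tested dose, limit read from the data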;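 further: plate controls were DMSO wells with enzyme for no effect and DMSO wells lacking enzyme for full effect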
SENP8 block-1: SENP8 (human) protease inhibition; Q96LD8; inhibition, % at 20 µM; recombinant SENP8, Nedd8 substrate fluorescence; hit rate 0.64% among 360,000; AID 602440; in the data active means inhibition mostly above about 40%, no sharp cut-off; inactive means mostly below about 27%
Target sequence (Q96LD8 whole entry, looked up): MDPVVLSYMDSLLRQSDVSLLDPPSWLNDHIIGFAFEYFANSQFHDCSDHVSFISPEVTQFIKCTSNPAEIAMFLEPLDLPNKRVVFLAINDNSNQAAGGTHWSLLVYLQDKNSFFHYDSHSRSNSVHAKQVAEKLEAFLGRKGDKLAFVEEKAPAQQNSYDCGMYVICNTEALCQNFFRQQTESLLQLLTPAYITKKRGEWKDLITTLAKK
SENP8 block-2: SENP8 protease inhibition. AID 2540. Q96LD8. inhibition, % at 10 µM. hit rate 1.2% among 330,000. purified SENP8, Z-RLRGG-aminoluciferin cleavage, luminescence; in the data active means inhibition above about 50%
PPC-1+TRAIL kill: compounds killing PPC-1 cancer cells with TRAIL present (potentiator screen, no TRAIL-free arm); PPC-1 cells + TRAIL, ATPLite viability luminescence; cell killing (% activity), % at 4 µM or 5 µM; hit rate 0.41% among 220,000; AID 1443;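 active means cell killing above 50% in the first pass at 4 µM, then a duplicate retest at 5 µM averaging 50% or more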;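 further: plate controls were cells with TRAIL plus DMSO for no effect and medium-only wells lacking cells for full effect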
SENP8 inh conf: SENP8 (human) inhibition, single concentration confirmation. shares compounds with SENP8 block-1. purified SENP8, Nedd8-AMC/pro-Nedd8 cleavage fluorescence, 30 min. inhibition, % at 25 µM. hit rate 15% among 1,400; in the data active means inhibition mostly above about 39%, no sharp cut-off; inactive means mostly below about 34%
Active calls of the source: *; · = no result shown. An excerpt weighted towards active compounds, which were near 3% of everything screened.

SMILES	TRAIL sens C8	SENP7 block	SENP6 inh	SENP8 block-1	SENP8 block-2	PPC-1+TRAIL kill	SENP8 inh conf
c1cncc(C2CCCCN2)c1 (stereo not given)	-3	0	7	55*	-3	-3	10
Cc1nn(C)cc1/C=C1/CC2C3CC=C4CC(O)CCC4(C)C3CCC2(C)C1=O (stereo not given)	-18	-18	-2	47*	-2	·	10
O=C(NCC1=C(c2cccc3ccccc23)C[C@@H]2CC[C@H]1N2Cc1ccco1)c1ccc([N+](=O)[O-])cc1	-3	·	·	15	·	·	·
OCCOc1ccccc1	0	-4	-5	46*	3	·	10
Nc1c2c(nc3sc4c(c13)CCCC4)CCCC2	18	15	16	-10	9	18	·
CCNCCNc1ccc([N+](=O)[O-])c2cccnc12	20	9	8	63*	5	-5	19
O=[N+]([O-])c1ccc(N2CCCC2)c2ncccc12	-11	-3	34	81*	10	0	27
COC(=O)C1=C(c2cccc(OC)c2OC)C[C@@H]2CC[C@H]1N2C(=O)NCc1cccc2ccccc12	3	5	-5	11	-2	·	·
CCN1CCN(c2cc(N3CCCC3)c([N+](=O)[O-])cc2F)CC1	16	-1	-15	42*	-3	10	20
COC(=O)C1=C(c2ccc(F)cc2OCc2ccccc2)C[C@@H]2CC[C@H]1N2C(=O)NCc1ccc(C)cc1	14	-3	-12	6	-8	·	·
COc1cccc(C2(O)CCN(Cc3ccncc3)CC2)c1	-1	-10	-17	-5	-5	·	·
CSCCC(c1nnnn1Cc1ccccc1)N1CCC2(CC1)C(=O)NCN2c1ccccc1 (stereo not given)	-10	·	·	26	·	·	·
O=C(O)C1C2CC3CC(C2)CC1(n1ncc(N2CCC4(CC2)OCCO4)c(Cl)c1=O)C3 (stereo not given)	-10	-4	8	8	-1	4	·
Cc1ccc2nc(-c3ccc(CN4CCC(n5c(=O)[nH]c6ccccc65)CC4)cc3)c(-c3ccccc3)nc2c1	28	·	·	-90	·	·	·
CC1=C2C3OC(=O)C(C)C3CC[C@@]2(C)C=CC1=O (stereo not given in full)	3	-3	3	0	10	27	·
O=C1NC(=O)N(Cc2ccc(F)cc2)C(=O)/C1=C\c1ccc(N2CCCC2)cc1	-1	4	3	2	1	2	·
COc1cc(C2c3cc(O)c(OC)cc3CC3C(=O)OCC32)ccc1O (stereo not given)	0	·	·	44*	·	·	5
Cc1nonc1OCCNCCNc1ccc([N+](=O)[O-])c2cccnc12	9	0	1	43*	3	-4	20
